Test results taken from the supplement of paper PMC10338343.
± gives the standard deviation.

What follows are sequences tested on EfPiwi piRISC loaded with L1MC piRNA (26 nt) (assay: pre-steady-state target cleavage rate (min^-1); auxiliary factor: 500 nM Ephydatia muelleri Gtsf1; guide: L1MC piRNA 5'p-UAACUAAAUACUAUGCAAGCUGUAGG; MIWI and MILI are mouse PIWI proteins and EfPiwi is from a freshwater sponge; tags in brackets are library labels; higher = faster piRNA-guided slicing of the target).
In short: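 A transcribed, DNA-blocked target RNA library […] was incubated at 33 °C for 0–8 or 0–960 min with 1 nM active affinity-purified piRISC carrying one synthetic guide, in HEPES–potassium acetate buffer with or without 500 nM GTSF1 partner protein. Uncleaved targets were then sequenced and normalised to depth and to weakly complementary targets. Data from three trials were pooled, with k3 capped at 0.0001 min^-1, and a burst-and-steady-state fit yielded the pre-steady-state cleavage rate.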
For UCCUCCUACAGCUUGGUAAGUAUUUAGUUA, the “pre-steady-state target cleavage rate” value was 0.00379 ± 0.0034.
With UCCUGGAUGUGCUUGCAUAGUAUUUAAGUUA the “pre-steady-state target cleavage rate” value was 0.0404 ± 0.015.
For UCCUCCUACAGUUUGCAUAGUAUUUAGUUA, the “pre-steady-state target cleavage rate” value was 0.0845 ± 0.021.
For UCCUCCUACCAGCUUGCAUAGUAUUUAGUUA, the “pre-steady-state target cleavage rate” value was 0.0186 ± 0.0056.
With UCCUCCAACAGCUUGCAUUGUAUUUAGUUA the “pre-steady-state target cleavage rate” value was 0.0205 ± 0.0058.
UCCUGGAUGAGCAUUGCAUAGUAUUUAGUUA was tested, and the “pre-steady-state target cleavage rate” value was 0.008 ± 0.0029.
In the case of UCCUGCAACAGCUUGCAUAGUAUUUAGUAA, the “pre-steady-state target cleavage rate” value is reported as 0.00572 ± 0.0023.
UCCUGGUACAGCAUGCAUAGUAUUAAGUUA was tested, and the “pre-steady-state target cleavage rate” value was 0.00442 ± 0.002.
In the case of UCCUGGAUGUGGUUGCAUAGUAUUUAGUAA, the “pre-steady-state target cleavage rate” value is reported as 0.11 ± 0.056.
In the case of UCCUGCUCACAGCUUGCAUAGUAUUUAGUUA, the “pre-steady-state target cleavage rate” value is reported as 0.072 ± 0.016.
With UCCUGGAUGUCCUUAGCAUAGUAUUUAGUUA the “pre-steady-state target cleavage rate” value was 0.00479 ± 0.003.
In the case of UCCUCCUACAACUUGCAUAGUAUUUAGUUA, the “pre-steady-state target cleavage rate” value is reported as 0.0806 ± 0.024.
For UCCUCCGACAGCUUGCAUAGUAUUUAGUUA, the “pre-steady-state target cleavage rate” value was 0.101 ± 0.026.
For UCCUCCUAGCAGCUUGCAUAGUAUUUAGUUA, the “pre-steady-state target cleavage rate” value was 0.0339 ± 0.0083.
With UCCUGCUUCAGCUUGGAUAGUAUUUAGUUA the “pre-steady-state target cleavage rate” value was 0.0331 ± 0.007.
For UCCUGCUACAGCUUGCUAGUAUUUAGUUA, the “pre-steady-state target cleavage rate” value was 0.00473 ± 0.0031.
In the case of UCCUGGAUCAGCUUGGAUAGUAUUUAGUUA, the “pre-steady-state target cleavage rate” value is reported as 0.0092 ± 0.0025.
With UCCUGGAACAGCUUGGAUAGUAUUUUGUUA the “pre-steady-state target cleavage rate” value was 0.00249 ± 0.0021.
For UCCUGGAUGUGCUUGCAUUGUAUUUAGUUA, the “pre-steady-state target cleavage rate” value was 0.00484 ± 0.0027.
With UCCUGGAUCAGCAUGCAAAGUAUUUAGUUA the “pre-steady-state target cleavage rate” value was 0.0037 ± 0.0031.
With UCCUGGUACAGCUUGCAUAGUAUAAAGUUA the “pre-steady-state target cleavage rate” value was 0.00482 ± 0.0022.
UCCUGGAUGUGCUUGCAUAGUAUCUAGUUA was tested, and the “pre-steady-state target cleavage rate” value was 0.00344 ± 0.0024.
For UCCUGCUACAGCUUGCAUAGUAUUCUAGUUA, the “pre-steady-state target cleavage rate” value was 0.0043 ± 0.002.
For UCCUGGAAACAGCUUGCAUAGUAUUUAGUUA, the “pre-steady-state target cleavage rate” value was 0.164 ± 0.034.
With UCCUGGAUCAGCUUGCAUAGUAAUUAGUUA the “pre-steady-state target cleavage rate” value was 0.0264 ± 0.0082.
For UCCUGGUACAGCUCGCAUAGUAUUUAGUUA, the “pre-steady-state target cleavage rate” value was 0.00967 ± 0.0034.
For UCCUGGAACAGCUCUGCAUAGUAUUUAGUUA, the “pre-steady-state target cleavage rate” value was 0.0165 ± 0.005.
In the case of UCCUCCUUCAGCUUGCAUUGUAUUUAGUUA, the “pre-steady-state target cleavage rate” value is reported as 0.0307 ± 0.0077.
With UCCUGGAUGUGCCUGCAUAGUAUUUAGUUA the “pre-steady-state target cleavage rate” value was 0.00933 ± 0.0036.
With UCCUCCUACUGCAUGCAUAGUAUUUAGUUA the “pre-steady-state target cleavage rate” value was 0.0706 ± 0.019.
For UCCUGCUACAGCUAGGAUAGUAUUUAGUUA, the “pre-steady-state target cleavage rate” value was 0.011 ± 0.0037.
UCCUGGAUGAGCUUGCAUAGUAUUUGGUUA was tested, and the “pre-steady-state target cleavage rate” value was 0.00713 ± 0.002.
For UCCUCCUAGACCUUGCAUAGUAUUUAGUUA, the “pre-steady-state target cleavage rate” value was 0.141 ± 0.041.
With UCCUGGUUCAGCUUGCAUAGUUUUUAGUUA the “pre-steady-state target cleavage rate” value was 0.00498 ± 0.0023.
For UCCUGCUAGAGCUUGCAUAGUAUUUAGUUA, the “pre-steady-state target cleavage rate” value was 0.00838 ± 0.0023.
UCCUGGAUGAGCUUGCAUAGUAUCUUAGUUA was tested, and the “pre-steady-state target cleavage rate” value was 0.0147 ± 0.005.
With UCCUGGAUGAGCUUGCAUAGUAUUUAGAUA the “pre-steady-state target cleavage rate” value was 0.00326 ± 0.0019.
In the case of UCCUGGAUCAGCUAGCAUAGUAUUUAGUAA, the “pre-steady-state target cleavage rate” value is reported as 0.00362 ± 0.0032.
With UCCUGGAACUGCUUGCAUAGUUUUUAGUUA the “pre-steady-state target cleavage rate” value was 0.00498 ± 0.0026.
For UCCUCCUACAGCUUGCAUAGUUUUUAGUUA, the “pre-steady-state target cleavage rate” value was 0.00894 ± 0.003.
